Molecules are shown by their SMILES. The panel holds about 83,000 compounds, 20% with a hit somewhere; the sample as a whole holds those more often.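 The endpoint reported here, percent growth, reads 100 for growth as untreated, 0 for no net growth and -100 for all cells dead.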 A number with no mark means an inactive call. Activity calls are given as the source filed them. The calls were made as follows: active = growth percent below 10; inactive = the rest.

Here are results for twelve compounds from PubChem BioAssay (NCI).

Holding throughout (assay): NCI-60 one-dose screen, 48 h (100 = growth as untreated, 0 = no growth, -100 = all killed)
Holding throughout (conditions): 10 µM unless noted

The subject of experiment [1] is DU-145 prostate.
Experiment [2] concerns K-562 leukemia.
The test system of experiment [3] is MALME-3M melanoma.
Experiment [4] has as its system MDA-MB-231 breast.
Experiment [5] relates to RXF 393 renal.
For experiment [6], the system named is SF-268 CNS.
In experiment [7] the test system is SF-295 CNS.
In experiment [8] the test system is SF-539 CNS.
In experiment [9] the test system is UACC-257 melanoma.
The subject of experiment [10] is M14 melanoma.

Turning to `COc1cc(-c2nc(SCCC(C)C)nc(Nc3ccccc3Cl)c2C#N)cc(OC)c1OC`, the growth in experiment [1] was 97.7%; in [2] it was 95.1%; in [3], 105%; in [4], 81.5%; in [5], 117%; in experiment [6], 85.7%. The growth in experiment [7] was 100%; in experiment [8], 95.6%; in experiment [9] it was 127%; in experiment [10], 96.6%.
Consider `O=C1CNC(c2ccccc2)C(c2ccccc2)N1` (stereo not given), for which the growth in experiment [1] is 102%; in [2], 120%; in experiment [3] it was 86.9%; in experiment [4] it was 100%; in experiment [5], 98.3%; in experiment [6] it was 110%. Also, the growth was 109% in [7], 100% in experiment [8], 102% in experiment [9] and 97.4% in experiment [10].
On to `C#CCOc1ccc2ncnc(Nc3cccc(NC(=O)C=C)c3)c2c1`, for which the growth in experiment [1] is 54%; in experiment [2], 70.6%; in experiment [3] it was 73.9%; in experiment [4], 58.1%; in experiment [5] it was 6.44% (active); in experiment [6] it was 55.9%. Also, the growth in [7] is 91.6%; in experiment [8] it was 59.2%; in experiment [9], 69.5%; in experiment [10], 62.8%.
On to `CCCCOC(=O)OCc1cc(=O)c(O)co1`, for which the growth in experiment [1] is 113%; in experiment [2] it was 97.4%; in experiment [3], 102%; in [4], 114%; in experiment [5] it was 113%; in experiment [6], 105%. The growth in experiment [7] was 96.3%; in experiment [8], 100%; in experiment [9], 104%; in experiment [10] it was 106%.
As for `CCCCC[C@@H]1Cc2cc(O)c(C(=O)O)c3c2[C@H](C[C@]2(OC[C@@H](CC(=O)[C@@](C)(CC)C(=O)OC)[C@@H]2C)O3)O1`, the growth is 120% in experiment [1]; 117% in [2]; 104% in experiment [3]; 100% in experiment [4]; 119% in experiment [5]; 108% in [6]. In addition, the growth in experiment [7] was 121%; in experiment [8], 100%; in experiment [9], 87.6%; in experiment [10], 119%.
Take `O=Nc1c(-c2c(O)[nH]c3ncccc23)[nH]c2ccccc12`: the growth in [1] is 62.2%; in [2], 53.3%; in experiment [3], 91%; in [4], 78.6%; in experiment [5], 29.4%; in [6] it was 66.2%. Moreover, the growth in [7] was 94.9%; in [8] it was 50.3%; in experiment [9], 92.6%; in [10], 56.4%.
In the case of `CC(C)(C)n1cc(-c2ccnc(NCCNS(=O)(=O)c3cccc4ccccc34)c2)c(-c2cccc(F)c2)n1`, the growth was 4.18% (active) in experiment [1]; -30% (active) in experiment [2]; -73.1% (active) in [3]; -8.01% (active) in experiment [4]; -52.3% (active) in experiment [5]; 29.5% in experiment [6]. For the same compound, the growth in experiment [7] was -68.7% (active); in experiment [8] it was -74.8% (active); in experiment [9], -8.81% (active); in experiment [10], -19% (active).
On to `N#Cc1cccc(-c2c(-c3ccc4ccccc4c3)oc3ccccc3c2=O)c1`, for which the growth in [1] is 77.1%; in experiment [2] it was 11.5%; in [3] it was 48.7%; in experiment [4], 55.7%; in experiment [5] it was 81.7%; in [6] it was 65.8%. Also, the growth is 34.2% in experiment [7], 43.4% in experiment [8], 58.2% in experiment [9] and 6.18% (active) in experiment [10].
In the case of `Fc1ccc2[nH]cc(-c3nonc3-c3c[nH]c4ccc(Br)cc34)c2c1`, the growth in experiment [1] was 42%; in experiment [2], 4.21% (active); in [3], 21.2%; in experiment [4], -20.2% (active); in experiment [5] it was 77.3%; in [6] it was 38.2%. The growth in experiment [7] is 9.73% (active); in experiment [8], 16.7%; in experiment [9] it was 42.7%; in experiment [10], -5.26% (active).
`CCn1cc(C(=O)N/N=C/c2cccs2)c(=O)c2cc(F)c(N3CCNC(C)C3)c(F)c21` (stereo not given): the growth in [1] is 48.3%; in experiment [2], -39% (active); in [3], -36.7% (active); in experiment [4] it was 41%; in experiment [5], 16.2%; in [6], 79.1%. Besides, the growth in [7] was 85.3%; in [8], 84.2%; in [9] it was 108%; in [10], 49.4%.
As to `CCCc1cc(NC)nc(S(=O)(=O)CC)n1`, the growth is 109% in experiment [1]; 97.7% in experiment [2]; 110% in experiment [3]; 109% in experiment [4]; 108% in experiment [5]; 98.4% in experiment [6]. Moreover, the growth in experiment [7] was 99.9%; in experiment [8], 100%; in experiment [9] it was 106%; in experiment [10], 99.8%.
Consider `CCN(c1ccc(Cl)cc1)c1nc(-c2ccc([N+](=O)[O-])cc2)cs1`, for which the growth in [1] is 103%; in [2], 88.9%; in experiment [3] it was 80.5%; in experiment [4], 90.6%; in experiment [5], 113%; in experiment [6], 110%. Besides, the growth is 100% in [7], 99.6% in experiment [8], 104% in [9] and 99.7% in experiment [10].
